“And” between values parts separate entries of the source, which are not always exact repeats. Equal values may be shown once. The campaign covered roughly 5,500 compounds. About 2,000 (36%) were called active. Not shown: some 18% with an inconclusive outcome. No stated cut-off is given here; in the data, active means normalized growth mostly below about 0.91 (no sharp cut-off); inconclusive means no clear call, values can overlap the other calls; inactive means mostly above about 0.92. Some of the results follow.
Assay: chemical genetic growth profiling, strain panel (AID 1159580);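 further: tested at 20 µM; growth read once vehicle control cultures reached saturation at 30 °C; 1 = growth at the plate median or of vehicle wells; lower values mean less growth of the strain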
Details: S. cerevisiae deletion strains, growth OD

Measured: normalized growth

CCC(=O)OCC(=O)C1(OC(=O)CC)C(C)CC2C3CCC4=CC(=O)C=CC4(C)C3(Cl)C(O)CC21C (stereo unspecified)
inactive: locus YAL021C, strain ccr4, active compounds read low 0.99 | locus YAL026C, strain drs2, active compounds read low 1 | locus YAL030W, strain snc1, active compounds read low 0.999 | locus YBL061C, strain skt5, active compounds read low 0.98 | locus YBR009C, strain hhf1, active compounds read low 0.996 | locus YBR021W, strain FUR4, active compounds read low 1.04 | locus YBR023C, strain chs3, active compounds read low 0.979 | locus YBR171W, strain sec66, active compounds read low 0.963 | locus YBR229C, strain ROT2, active compounds read low 1.02 | locus YBR231C, strain swc5, active compounds read low 0.972 | locus YBR279W, strain paf1, active compounds read low 0.99 | locus YCL011C, strain gbp2, active compounds read low 1 | locus YCL016C, strain dcc1, active compounds read low 1.01 | locus YCL029C, strain bik1, active compounds read low 0.993 | locus YCL061C, strain MRC1, active compounds read low 0.991 | locus YCL069W, strain vba3, active compounds read low 0.977 | locus YCR088W, strain abp1, active compounds read low 0.993 | locus YDL005C, strain med2, active compounds read low 0.97 | locus YDL035C, strain GPR1, active compounds read low 1.03 | locus YDL040C, strain nat1, active compounds read low 0.973 | locus YDL074C, strain BRE1, active compounds read low 1.03 | locus YDL101C, strain DUN1, active compounds read low 1.01 | locus YDL185W, strain tfp1, active compounds read low 0.998 | locus YDL192W, strain arf1, active compounds read low 0.997 | locus YDR001C, strain nth1, active compounds read low 0.989 | locus YDR069C, strain doa4, active compounds read low 0.959 | locus YDR101C, strain arx1, active compounds read low 0.969 | locus YDR137W, strain rgp1, active compounds read low 0.932 | locus YDR150W, strain NUM1, active compounds read low 1.01 | locus YDR159W, strain sac3, active compounds read low 0.959 | locus YDR162C, strain NBP2, active compounds read low 1.04 | locus YDR195W, strain ref2 0.975 | locus YDR297W, strain sur2, active compounds read low 0.979 | locus YDR318W, strain mcm21, active compounds read low 0.993 | locus YDR334W, strain swr1, active compounds read low 0.991 | locus YDR335W, strain msn5, active compounds read low 0.966 | locus YDR388W, active compounds read low 0.99 | locus YDR392W, strain spt3, active compounds read low 1.03 | locus YDR502C, strain sam2, active compounds read low 0.994 | locus YEL003W, strain gim4, active compounds read low 0.973 | locus YEL037C, strain rad23, active compounds read low 0.975 | locus YEL061C, strain CIN8 (second series), active compounds read low 0.975 | locus YEL061C, strain CIN8, active compounds read low 1.01 | locus YER015W, strain faa2, active compounds read low 0.986 | locus YER016W, strain bim1, active compounds read low 0.996 | locus YER110C, active compounds read low 0.984 | locus YER111C, strain swi4, active compounds read low 0.967 | locus YER155C, strain BEM2 (second series), active compounds read low 0.995 | locus YER155C, strain BEM2, active compounds read low 1.01 | locus YER167W, strain BCK2, active compounds read low 1.02 | locus YFR010W, strain ubp6, active compounds read low 0.957 | locus YGL078C, strain dbp3, active compounds read low 0.99 | locus YGL086W, strain mad1, active compounds read low 0.989 | locus YGL167C, strain pmr1, active compounds read low 0.948 | locus YGL173C, strain kem1, active compounds read low 0.952 | locus YGL227W, strain vid30, active compounds read low 0.983 | locus YGL240W, strain doc1, active compounds read low 0.974 | locus YGL248W, strain PDE1, active compounds read low 1.02 | locus YGL253W, strain hxk2, active compounds read low 0.926 | locus YGR135W, strain pre9, active compounds read low 1 | locus YGR229C, strain SMI1, active compounds read low 1.03 | locus YGR252W, strain gcn5, active compounds read low 1.02 | locus YHR013C, strain ard1, active compounds read low 0.987 | locus YHR027C, strain rpn1, active compounds read low 0.999 | locus YHR030C, strain SLT2, active compounds read low 1.01 and 1.11 | locus YHR079C, strain IRE1 (second series), active compounds read low 0.985 | locus YHR079C, strain IRE1, active compounds read low 1.05 | locus YHR094C, strain hxt1, active compounds read low 0.989 | locus YHR129C, strain ARP1, active compounds read low 1.02 | locus YHR142W, strain chs7, active compounds read low 0.913 | locus YHR200W, strain rpn10, active compounds read low 0.99 | locus YIL066C, strain RNR3, active compounds read low 1.03 | locus YIL073C, strain SPO22, active compounds read low 1.01 | locus YIL125W, strain kgd1, active compounds read low 0.99 | locus YIR030C, strain dcg1, active compounds read low 0.984 | locus YJL092W, strain hpr5, active compounds read low 0.978 | locus YJL095W, strain BCK1 (second series), active compounds read low 0.982 | locus YJL095W, strain BCK1, active compounds read low 1.02 and 1.04 | locus YJL115W, strain asf1, active compounds read low 0.973 | locus YJL129C, strain trk1, active compounds read low 0.922 | locus YJL134W, strain LCB3, active compounds read low 1.01 | locus YJL154C, strain vps35, active compounds read low 0.965 | locus YJL164C, strain tpk1, active compounds read low 1.01 | locus YJL166W, strain qcr8, active compounds read low 0.947 | locus YJL168C, strain set2, active compounds read low 0.991 | locus YJL187C, strain SWE1 (second series), active compounds read low 1

— PubChem BioAssay AID1159580 (chemical genetic matrix, 2015)
